# System: NEK9
# Conditions: concentration: 1 μM, replicates: in singlicate; n = 1
# 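Also: KINOMEscan kinase panel screen.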
row,Structure (SMILES),%Inh
1,NS(=O)(=O)c1cccc(-c2ccc3ncc(N4CCOCC4)nc3c2)c1 [GSK1535721],0%
2,CN1c2ccc(CNc3ccc(F)cc3)cc2-c2c(cnn2C)S1(=O)=O,0%
3,Cc1cn2c(=O)cc(N3CCOCC3)nc2n1Cc1cccc(Cl)c1Cl [GSK2334006],8%
4,CC(C)(C)n1cnc2c(N)ncnc21 [SKF-97359],0%
5,O=c1cc(N2CCOCC2)nc2n(Cc3cccc(F)c3)ccn12 [GSK2297430],7%
6,O=C(c1ccc(-c2cc(-c3c[nH]nc3-c3ccccn3)ccn2)cc1)N1CCOCC1 [GW812171],0%
7,COc1ccc(Nc2nccc(N3CCC(NC(=O)Nc4cccc(C(C)=O)c4)C3)n2)cc1 (stereo not drawn) [GSK1379731],0%
8,Cc1ccc(NC(=O)c2ccnc(N3CCN(C)CC3)c2)cc1-c1ccc(C(=O)NCC2CC2)cc1 [GW775604],0%
9,Nc1nccc(-c2c(-c3ccc(F)cc3)ncn2C2CCN(CC(F)(F)F)CC2)n1 [SB-236560],20%
10,Cc1nnc(-c2ccc3ncc(-c4ccc(S(C)=O)cc4)n3c2)o1 (stereo not drawn),0%
11,CN(C1=C(c2ccccc2)C(=O)NC1=O)c1ccccc1 [SB-334860],17%
12,CSc1ccc(-c2cc3ncnc(SCC(=O)O)c3s2)cc1,0%
13,O=C1Cc2cc(Nc3nc(NCc4cccc(S(=O)(=O)C(F)(F)F)c4)ncc3C(F)(F)F)ccc2N1,0%
14,Cc1ccc(C(=O)NCC(N)=O)cc1-n1c(C)cc(OCc2ccc(F)cc2F)c(Br)c1=O,4%
15,CN(C(=O)c1ccc(-c2cc(-c3c[nH]nc3-c3ccccn3)ccn2)cc1)C1CCOCC1 [GW810083],18%
16,c1ccc(-c2cc(-c3c[nH]nc3-c3ccccn3)ccn2)cc1 [GW576604],17%
17,COc1cc2c(cc1OC[C@@H](O)CO)ncc1c3ccc(C#N)cc3[nH]c21,0%

row,Structure (SMILES),%Inh
1,CCCCCc1nc2c(N)ncnc2n1CCCCC [SKF-97255],0%
2,Fc1ccc(-c2ncn(CCCN3CCOCC3)c2-c2cccnc2)cc1 [SB-211743],0%
3,Cc1cccc(Cn2ccn3c(=O)cc(N4CCOCC4)nc23)c1 [GSK2297542],15%
4,Fc1ccc(-c2nn3c(OCC(F)(F)F)cccc3c2-c2ccncc2)cc1 [GW514784],4%
5,COc1cc2c(cc1OCCN1CCN(C)CC1)ncc1c3ccc(C#N)cc3[nH]c21,0%
6,COc1ccc(COc2cc(-n3cnc4ccccc43)sc2C(N)=O)cc1 [GSK1024304],5%
7,O=C(NOCC1CC1)c1ccc(F)c(F)c1Nc1ccc(I)cc1Cl,0%
8,Cc1c2ccc(N(C)c3ccnc(Nc4cccc(S(N)(=O)=O)c4)n3)cc2nn1Cc1ccccc1.Cl.Cl [GW787226],0%
9,O=c1cc(N2CCOCC2)nc2n(Cc3cccc(C(F)(F)F)c3)ccn12 [GSK2297543],18%
10,Cc1nnc(-c2ccc(C)c(-c3ccc(C(=O)Nc4ccc(NS(C)(=O)=O)cc4)cc3)c2)o1 [GW702865],7%
11,O=C(NCCNc1ccnc(Nc2ccc(F)cc2)n1)c1cc2ccccc2s1 [GSK1379874],16%
12,Cc1nnc(-c2ccc3occ(-c4ccc(C(C)O)cc4)c3c2)o1 (stereo not drawn),0%
13,CCn1cnc2c(N)ncnc21 [GW345098],0%
14,N#Cc1c(N2CCOCC2)sc(-c2ccn[nH]2)c1-c1ccc(Cl)cc1,0%
15,Cl.Oc1cccc(Nc2ccnc3cc(-c4ccncc4)ccc23)c1 [GW494601],0%
16,O=C(NCCNc1ccnc(Nc2ccc(F)cc2)n1)Nc1ccccc1F [GSK1379880],11%

# Reference: article PMC5540273 (PLoS ONE, 2017)
